Experimental findings from PubChem BioAssay (NCATS) are described below.

Records with an inconclusive call do not appear. Calls of active or inactive are those of the source. Unless noted, calls follow the shape of the dose curve; as a rule, active = well fitted curve in the direction sought with a large enough effect; inconclusive = small, poorly fitted or top-dose-only effect, or another doubt; inactive = no such curve, though single readings can be large; an effect the other way counts as inactive or inconclusive.

Assay [1] can be described thus: Cell Viability - Jurkat (AID 426;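 active = dose-dependent loss of cell ATP signal giving a full or clear fitted curve, ranked by lower potency value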; also: potency is read from the fitted curve at half-maximal effect). The note with it: qHTS. In outline: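 Jurkat (clone E6-1, human T-cell leukemia) cells, 5000/well in complete medium, were exposed to compound for 40 hr at 37 °C. Viability was read as intracellular ATP by CellTiter-Glo luminescence; AC50 came from Hill fits of concentration-response data.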
A short description of assay [2]: Cell Viability - Hek293 (AID 427;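 active = compounds whose dose-response curve shows a full or clear partial loss of cell viability, called from curve shape rather than a numeric limit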;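 also: potency is read from the fitted curve at half-maximal effect; cells exposed to compound for 40 hours at 37 °C before reading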). The note with it: qHTS. In short, it runs like this: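 HEK293 cells in complete medium were exposed to compound for 40 hr at 37 °C, then cellular ATP was read by CellTiter-Glo luminescence. Data were normalized to DMSO (basal) and 100 uM tamoxifen (100% inhibition), and AC50 came from Hill fits.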
Background: qHTS replaces the single test concentration by a dilution series.

The nature of assay [3]: Cell Viability - SH-SY5Y (AID 544). Also: nearly all actives have a fitted effect of over 55% in size. Also: potency is read from the fitted curve at half-maximal effect.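 As to viability change, negative = cytotoxic: 0% = DMSO alone and -100% = 100 µM tamoxifen.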 The note with it: SH-SY5Y neuroblastoma cell viability; viability change, negative = cytotoxic: at 92.2 µM (top of the series). In outline:
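Human neuroblastoma SH-SY5Y cells (1500/well) in complete medium were exposed to compounds for 40 hr at 37 °C; intracellular ATP was then quantified by CellTiter-Glo luminescence after 20 min at room temperature. AC50 came from Hill-equation concentration-response fits.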

A short description of assay [4]: Cell Viability - Mesenchymal (AID 546).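 Also: cells exposed to compound for 40 hours before reading; 0% = DMSO only and -100% = 100 µM tamoxifen.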 The note with it: mesenchymal cells viability, qHTS; series mostly up to 91.7 µM. In outline: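 Normal human renal glomerulus-derived kidney mesenchymal cells, 1000 per well in complete medium, were treated with compounds for 40 hr at 37 °C. Viability was read as intracellular ATP by CellTiter-Glo luminescence; AC50 values came from Hill-equation fits of qHTS concentration-response data.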

For assay [5], the target named is Cytochrome P450 3A4 (Homo sapiens) (UniProt P08684). Nature of the assay: qHTS Assay for Inhibitors and Substrates of Cytochrome P450 3A4 (AID 884). Also: nearly all actives have a fitted effect of over 50% in size. Also: potency is read from the fitted curve at half-maximal effect. The note with it: recombinant CYP3A4, Luciferin-PPXE luminescence; series mostly up to 57.1 µM. In outline: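 20 nM human CYP3A4 with 25 uM Luciferin-PPXE (at KM) in 200 mM KPO4, preincubated 10 min with compound; NADPH regeneration started a 60 min RT reaction. Luciferin detected by luminescence, normalized to 57 uM ketoconazole as full inhibition.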
Cytochrome P450 3A4 (Homo sapiens), sequence (P08684 whole entry, looked up): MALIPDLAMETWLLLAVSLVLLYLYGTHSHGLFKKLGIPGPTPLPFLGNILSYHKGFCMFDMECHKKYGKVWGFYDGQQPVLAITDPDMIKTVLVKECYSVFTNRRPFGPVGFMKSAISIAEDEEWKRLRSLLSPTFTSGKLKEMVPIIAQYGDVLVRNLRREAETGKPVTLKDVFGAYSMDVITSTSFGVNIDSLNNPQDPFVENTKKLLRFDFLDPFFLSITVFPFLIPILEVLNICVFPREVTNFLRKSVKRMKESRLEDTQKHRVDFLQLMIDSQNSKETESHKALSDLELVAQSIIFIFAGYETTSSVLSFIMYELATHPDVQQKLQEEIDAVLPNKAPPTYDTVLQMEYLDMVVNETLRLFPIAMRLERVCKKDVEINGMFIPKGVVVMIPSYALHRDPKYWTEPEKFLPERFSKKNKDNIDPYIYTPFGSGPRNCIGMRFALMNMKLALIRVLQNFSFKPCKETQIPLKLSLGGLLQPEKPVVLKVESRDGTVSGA

Assay [6] in a line: MultiTox-Fluor Cytotoxicity Assay - LYMP1-002 - Dead Cells (AID 960).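 Also: 0% = DMSO and 100% = tetraoctylammonium bromide; nearly all actives have a fitted effect of over 60% in size.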 The note with it: LYMP1-002 lymphoblastoid cells, dead-cell protease fluorescence; series mostly up to 46.1 µM. In short, it runs like this:
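Human lymphoblastoid cells (LYMP1-002), 2500/well in complete medium, were exposed to compounds for 16 hr at 37 C. Dead-cell protease activity was read as bis-AAF-R110 fluorescence (Ex/Em 485/520), normalized to DMSO and 15 uM tetraoctylammonium bromide; AC50 from Hill fits.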

Assay [7] can be described thus: Cell Viability - LYMP2-005 (AID 967).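 Also: plate controls were DMSO only for no effect and 92 µM tetraoctylammonium bromide control for full effect.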 The note with it: LYMP2-005 lymphoblastoid cell viability; series mostly up to 92.2 µM. In outline:
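LYMP2-005 human lymphoblastoid cells (2500/well) were treated with compounds for 24 h at 37 C. Intracellular ATP was then measured by CellTiter-Glo luminescence after 30 min at room temperature. AC50 values came from Hill-equation fits of qHTS concentration-response data.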

Assay [8] can be described thus: Cell Viability - LYMP2-019 (AID 973).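 Also: 0% = DMSO alone and full effect = 92 µM tetraoctylammonium bromide; nearly all actives have a fitted effect of over 55% in size.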 The note with it: LYMP2-019 lymphoblastoid cell line viability; series mostly up to 92.2 µM. In outline: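 Human lymphoblastoid cells were seeded at 2500 cells/well, preincubated 5 hr at 37 C, then exposed to compounds for 24 hr at 37 C in complete medium. Intracellular ATP was measured by CellTiter-Glo luminescence; AC50 from Hill fits.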

Assay [9] in a line: Cell Viability - LYMP2-010 (AID 981). Also: % is scaled to controls: 0 for no effect and ±100 for the full control effect; nearly all actives have a fitted effect of over 55% in size. The note with it: LYMP2-010 lymphoblastoid cell viability, qHTS; series mostly up to 92.2 µM. In short, it runs like this: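 Human lymphoblastoid LYMP2-010 cells (2500/well) were preincubated 5 hr at 37 C, then exposed to compounds for 24 hr at 37 C in complete medium. Intracellular ATP was measured by CellTiter-Glo luminescence after 30 min at room temperature; AC50 from Hill-fitted concentration-response.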

Assay [10] is described as follows: Cell Viability - LYMP2-024 (AID 988).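 Also: plate controls were DMSO only for no effect and 92 µM tetraoctylammonium bromide for full effect; nearly all actives have a fitted effect of over 60% in size.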 The note with it: LYMP2-024 lymphoblastoid cell viability; series mostly up to 92.2 µM. In outline:
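Human lymphoblastoid cells (2500/well) in complete medium were preincubated 5 hr at 37 C, then exposed to compounds for 24 hr at 37 C. Intracellular ATP was read by CellTiter-Glo luminescence; AC50 from Hill-equation fits of concentration-response data.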

A short description of assay [11]: Cell Viability - LYMP2-026 (AID 989). Also: % is scaled to controls: 0 for no effect and ±100 for the full control effect; nearly all actives have a fitted effect of over 50% in size. The note with it: LYMP2-026 lymphoblastoid cell viability, qHTS; series mostly up to 92.2 µM. In short, it runs like this: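 Human lymphoblastoid cells (2500/well) in complete medium were preincubated 5 hr at 37 C, then exposed to compounds for 24 hr at 37 C. Cellular ATP was read by CellTiter-Glo luminescence; AC50 from Hill-equation fits of concentration-response data.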

Assay [12] can be described thus: Cell Viability - LYMP1-002 - Assay at 40 hr (AID 994).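 Also: 0% = DMSO only and full inhibition = 92 µM tetraoctylammonium bromide; nearly all actives have a fitted effect of over 60% in size.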 The note with it: LYMP1-002 lymphoblastoid cell viability; series mostly up to 92.2 µM. In outline: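 Human lymphoblastoid cells, 2500/well in complete medium, were preincubated 5 hr at 37 C, then exposed to compounds for 40 hr at 37 C. Intracellular ATP was read by CellTiter-Glo luminescence after 30 min at room temperature; AC50 from Hill-equation fits.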

Assay [13] addresses Peroxisome proliferator-activated receptor gamma (Homo sapiens) (UniProt P37231). Description: qHTS assay for small molecule agonists of peroxisome proliferator-activated receptor gamma signaling (AID 588536; active = well fitted curve in the direction sought with a large enough effect in the signal ratio, with a control signal flat, not every such curve was filed as active; the % refers to the signal ratio;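 also: 0% = DMSO basal wells and 100% = rosiglitazone at 2 µM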). The note with it: HEK293 PPARg-UAS-bla, beta-lactamase ratio, 16 h, percent of rosiglitazone response, DMSO as zero; series mostly up to 76.7 µM. In short, it runs like this:
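GeneBLAzer PPAR-gamma-UAS-bla HEK293 cells in 1% charcoal/dextran-treated FBS medium were treated 16 h at 37 C with compounds. Beta-lactamase activity was read by CCF4 ratio (460/530 nm). Response was normalized to 2 uM rosiglitazone (100%) and DMSO, then Hill-fitted for EC50 and efficacy.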

A short description of assay [14]: qHTS assay for small molecule agonists of retinoid X receptor alpha signaling (AID 588544; calls by dose curve). The note with it: HEK293T RXRa-UAS-bla, beta-lactamase reporter, 18 h; 530 nm emission.
The target of assay [15] is Retinoic acid receptor RXR-alpha (Homo sapiens) (UniProt P19793). The assay is described as above. The note with it: HEK293T RXRa-UAS-bla, beta-lactamase reporter, 18 h; series mostly up to 76.7 µM.
Retinoic acid receptor RXR-alpha (Homo sapiens), sequence (P19793 whole entry, looked up): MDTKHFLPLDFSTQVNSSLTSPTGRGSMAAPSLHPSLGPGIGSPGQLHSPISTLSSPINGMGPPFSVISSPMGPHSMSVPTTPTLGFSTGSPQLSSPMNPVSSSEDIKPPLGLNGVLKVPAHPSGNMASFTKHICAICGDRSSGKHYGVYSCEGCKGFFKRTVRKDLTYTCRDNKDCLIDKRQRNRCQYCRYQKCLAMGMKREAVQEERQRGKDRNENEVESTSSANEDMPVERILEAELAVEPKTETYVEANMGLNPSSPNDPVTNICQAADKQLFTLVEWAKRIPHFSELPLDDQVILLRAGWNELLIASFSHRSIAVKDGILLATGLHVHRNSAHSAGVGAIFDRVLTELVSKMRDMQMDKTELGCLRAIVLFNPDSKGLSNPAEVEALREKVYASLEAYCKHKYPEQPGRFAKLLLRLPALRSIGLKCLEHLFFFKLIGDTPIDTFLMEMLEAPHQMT
The target of assay [16] is Thyroid hormone receptor beta (Homo sapiens) (UniProt P10828). Nature of the assay: qHTS assay for small molecule agonists of thyroid hormone receptor beta signaling (AID 588545; calls by dose curve;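 also: 0% = DMSO only and 100% = 10 nM T3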). The note with it: TR-UAS-bla GripTite HEK 293, beta-lactamase ratio, agonist mode, 18 h; series mostly up to 76.7 µM. In short, it runs like this: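 TR-UAS-bla GripTite HEK 293 cells (2500/well, medium with 2% charcoal/dextran FBS) were treated in agonist mode for 18 h at 37 C, titrated. Beta-lactamase was read by CCF4 ratio after 2 h; normalized to 10 nM T3 (100%) and DMSO, Hill-fitted for EC50 and efficacy.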
Thyroid hormone receptor beta (Homo sapiens), sequence (P10828 whole entry, looked up): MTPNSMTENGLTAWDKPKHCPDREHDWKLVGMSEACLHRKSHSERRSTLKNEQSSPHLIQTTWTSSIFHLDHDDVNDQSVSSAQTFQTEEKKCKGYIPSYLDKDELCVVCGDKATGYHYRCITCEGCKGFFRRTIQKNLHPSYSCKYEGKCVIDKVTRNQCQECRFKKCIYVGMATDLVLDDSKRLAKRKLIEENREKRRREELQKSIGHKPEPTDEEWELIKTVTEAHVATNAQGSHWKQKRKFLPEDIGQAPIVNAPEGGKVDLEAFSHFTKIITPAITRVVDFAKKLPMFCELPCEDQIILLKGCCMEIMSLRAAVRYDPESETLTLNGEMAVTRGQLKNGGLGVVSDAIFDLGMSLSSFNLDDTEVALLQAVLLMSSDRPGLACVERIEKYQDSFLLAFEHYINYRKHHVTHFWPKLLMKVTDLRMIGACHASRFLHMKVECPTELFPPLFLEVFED

The nature of assay [17]: qHTS assay for small molecule antagonists of retinoid X receptor alpha signaling (AID 588546).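 Also: cells stimulated with 9-cis-retinoic acid as agonist; % is scaled to controls: 0 for no effect and ±100 for the full control effect.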 The note with it: HEK293T RXRa-UAS-bla, beta-lactamase ratio, antagonist mode; measured here: W530 green channel, cytotoxicity proxy. In outline: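 Beta-lactamase reporter inhibition, read as CCF4 fluorescence ratio (ex 405, em 460/530 nm) after 2 h at RT. HEK293T UAS-bla cells, 2500/well, were stimulated with 9-cis-RA at 500 or 100 nM final alongside test compound for 18 h at 37 C.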

Assay [18] deals with Tumor necrosis factor (Homo sapiens) (UniProt P01375). Description: qHTS assay to identify small molecules that stimulate Tumor Necrosis Factor-alpha (TNF-alpha) secretion (AID 651757; active = well fitted curve in the direction sought with a large enough effect in the signal ratio; the % refers to the signal ratio; also: 0% is about no effect). The note with it: Human cells, HTRF 665/615 ratio; series mostly up to 92.2 µM. In short, it runs like this:
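THP-1 cells were exposed to compounds for 17 hrs at 37 C, after which secreted TNF-alpha was measured by homogeneous HTRF (TR-FRET) using cryptate- and XL665-labeled anti-TNF-alpha antibodies, read after 3 hr at room temperature.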

Assay [19] is described as follows: qHTS assay for small molecule antagonists of the retinoid-related orphan receptor gamma (ROR-gamma) signaling pathway - cell viability counter screen (AID 720652; active = well fitted curve in the direction sought with a large enough effect in the repeat runs; an effect the other way counts as inactive or inconclusive;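 also: CHO reporter cells with doxycycline-induced ROR-gamma expression; compound exposure lasted 16 hr before ATP read; % is scaled to controls: 0 for no effect and ±100 for the full control effect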). The note with it: RORgamma reporter cell line viability counter screen; series mostly up to 92.2 µM. In short, it runs like this: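 Counter screen in CHO cells carrying TET-inducible ROR-gamma and an ROR response element-luciferase reporter; cells plated 5 hr, compound pinned, doxycycline added, then 16 hr at 37 C. Viability read as intracellular ATP by CellTiter-Glo luminescence.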

The target of assay [20] is Nuclear receptor subfamily 1 group I member 2 (Rattus norvegicus) (UniProt Q9R1A7). Nature of the assay: qHTS assay for small molecule activators of the rat pregnane X receptor (rPXR) signaling pathway (AID 651751; call rule not given here; also: 0% is about no effect). The note with it: rPXR reporter cells, luciferase (One-Glo), 24 h.
Nuclear receptor subfamily 1 group I member 2 (Rattus norvegicus), sequence (Q9R1A7 whole entry, looked up): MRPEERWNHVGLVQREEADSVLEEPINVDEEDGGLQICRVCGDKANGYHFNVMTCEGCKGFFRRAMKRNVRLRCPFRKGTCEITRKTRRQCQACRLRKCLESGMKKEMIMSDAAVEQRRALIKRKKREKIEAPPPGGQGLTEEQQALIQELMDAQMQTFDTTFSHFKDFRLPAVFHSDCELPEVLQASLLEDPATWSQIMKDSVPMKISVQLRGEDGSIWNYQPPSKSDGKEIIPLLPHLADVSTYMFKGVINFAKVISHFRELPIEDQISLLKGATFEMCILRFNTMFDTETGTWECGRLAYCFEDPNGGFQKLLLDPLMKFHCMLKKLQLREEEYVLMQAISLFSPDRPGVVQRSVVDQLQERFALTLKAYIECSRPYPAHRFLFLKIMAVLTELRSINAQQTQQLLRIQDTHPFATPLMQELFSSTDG

Tumor necrosis factor (Homo sapiens), sequence (P01375 whole entry, looked up): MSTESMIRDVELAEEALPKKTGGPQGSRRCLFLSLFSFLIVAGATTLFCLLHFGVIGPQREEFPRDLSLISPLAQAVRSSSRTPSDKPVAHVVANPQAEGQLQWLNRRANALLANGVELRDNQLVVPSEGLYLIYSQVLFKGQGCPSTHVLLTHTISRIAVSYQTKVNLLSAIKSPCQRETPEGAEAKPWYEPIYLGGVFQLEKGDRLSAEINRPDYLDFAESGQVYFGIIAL
Peroxisome proliferator-activated receptor gamma (Homo sapiens), sequence (P37231 whole entry, looked up): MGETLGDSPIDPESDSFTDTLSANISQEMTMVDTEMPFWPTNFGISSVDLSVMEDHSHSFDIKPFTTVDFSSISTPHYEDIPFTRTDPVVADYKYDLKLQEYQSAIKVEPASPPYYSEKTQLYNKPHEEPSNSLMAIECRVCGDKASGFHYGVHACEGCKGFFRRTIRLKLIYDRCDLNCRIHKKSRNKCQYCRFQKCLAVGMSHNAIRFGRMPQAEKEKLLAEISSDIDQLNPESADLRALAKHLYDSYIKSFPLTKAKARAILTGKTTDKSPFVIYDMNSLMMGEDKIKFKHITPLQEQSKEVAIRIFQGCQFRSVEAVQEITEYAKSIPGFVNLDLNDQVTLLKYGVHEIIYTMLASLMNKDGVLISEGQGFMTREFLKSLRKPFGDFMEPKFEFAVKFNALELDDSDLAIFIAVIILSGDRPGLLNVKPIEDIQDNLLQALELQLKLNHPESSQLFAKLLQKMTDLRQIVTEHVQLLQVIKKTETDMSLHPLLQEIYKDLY

For the molecule `CCOP(=S)(OCC)Oc1nc(Cl)c(Cl)cc1Cl`, the Potency is > 92 µM (inactive) in assay [1], > 92 µM (inactive) in assay [2] and 5.01 µM (active) in assay [5]. Besides, the Potency entry in assay [3], in [4], in assay [6], in assay [7], in [8] and in assay [9] was “inactive” each time. In addition, the Potency entry in [10], in [11], in assay [12], in assay [16] and in assay [19] was “inactive” each time. The outcome in assay [13], in [15] and in assay [18] was inactive. Moreover, the figures for the max response in assay [14], in assay [17] and in assay [20] were -1.15%, -8.45% [middle of 4 runs] and 6.81% (inactive) [middle of 4 runs], respectively.

As to `O=Cc1ccc(Cl)cc1Cl`, the Potency in assay [1] and in assay [2] was > 92 µM (inactive) throughout. The Potency result in [3], in [5], in assay [6], in assay [8], in [9] and in [10] was “inactive” each time. In addition, the Potency entry in [11], in [12], in assay [16] and in assay [19] was “inactive” in each case. Besides, the outcome in [13], in assay [15] and in assay [18] was inactive. Besides, the max response is -11.7% in [14], -13.3% in [17] and 2.77% (inactive) in assay [20].

Take `Clc1ccc(C(Cl)(Cl)Cl)c(Cl)c1`: the Potency in assay [1] and in assay [2] was > 92 µM (inactive) throughout. The Potency entry in assay [3], in [4], in assay [6], in assay [7], in assay [8] and in assay [9] was “inactive” in each case. Further, the Potency result in assay [10], in assay [11], in [12], in [16] and in assay [19] was “inactive” in each case. Further, the result in assay [13], in assay [15] and in assay [18] was inactive. For the same molecule, the max response in assay [14] is -5.84%; in [17] it was -9.41%; in [20], -3.95% (inactive).

On to `Cc1ccc2c(C)cccc2c1`, for which the Potency in assay [1] and in [2] was > 92 µM (inactive) throughout. The Potency entry in [3], in assay [4], in assay [5], in assay [7], in assay [8] and in assay [9] was “inactive” in each case. Moreover, the Potency entry in assay [10], in [11], in assay [12], in assay [16] and in assay [19] was “inactive” in each case. Further, the outcome in assay [13], in [15] and in assay [18] was inactive. Besides, the max response is -13.5% in [14], 4.96% in assay [17] and -3.71% (inactive) in assay [20].

Take `COC(=O)Nc1cccc(OC(=O)Nc2cccc(C)c2)c1`: the Potency in [1] is > 92 µM (inactive); in assay [2], > 92 µM (inactive); in assay [3], 39.8 µM (active); in assay [5], 25.1 µM (active). In addition, the Potency result in assay [4], in assay [6], in assay [7], in [8], in assay [9] and in assay [10] was “inactive” in each case. Moreover, the Potency entry in assay [11], in assay [12], in [16] and in [19] was “inactive” throughout. The outcome in assay [13], in assay [15] and in [18] was inactive. In addition, the max response in assay [14] was 14%; in assay [17] it was -2.23%.

Take `CC(Cl)CCl` (stereo not given): the Potency in [1] and in assay [2] was > 92 µM (inactive) in each case. Further, the Potency result in [3], in [4], in assay [5], in assay [6], in assay [7] and in [8] was “inactive” in each case. The Potency result in assay [9], in [10], in assay [11], in [12], in assay [16] and in assay [19] was “inactive” each time. For the same molecule, the result in assay [13], in assay [15] and in [18] was inactive. Besides, the max response in assay [14] was -14.1%; in assay [17], -10%; in [20], 3.07% (inactive).

As to `OCCOCCO`, the Potency in assay [1] and in [2] was > 92 µM (inactive) each time. In addition, the Potency result in [3], in assay [4], in [5], in [6], in [7] and in assay [8] was “inactive” in each case. In addition, the Potency entry in [9], in assay [10], in assay [11], in assay [12], in [16] and in assay [19] was “inactive” in each case. The outcome in [13], in assay [15] and in assay [18] was inactive. For the same molecule, the results for the max response in assay [14], in [17] and in [20] were -9.96%, 2.28% and 3.46% (inactive), respectively.
